Source: PubChem BioAssay AID1981 (Southern Research Specialized Biocontainment Screening …, 2009)
The campaign covered roughly 2,200 compounds. About 480 (22%) were called active. How the calls were made is not given here. Not all results are given here. Measured potencies and affinities stand elsewhere.

Assay: S. Typhimurium GFP fluorescence dose response in modified counterscreen for PhoP regulon inhibitor project (AID 1981);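 further: 0% = induced DMSO wells and 100% = uninduced wells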
Settings: 4 h; series mostly up to 150 µM; inhibition: at the top concentration

Structure (SMILES) | inhibition
O=C1CC(c2ccco2)CC(O)=C1C=Nc1cc(Cl)cc(Cl)c1 (centres undefined) | 4.95% (inactive)
Cc1cccc(NC(=O)c2cc(N3C(=O)CCC3=O)ccc2Cl)n1 | -10.7% (inactive)
Cc1oc(CC(C)C)c(CN2CCCC2)c1C(=O)O | 3.44% (inactive)
Cn1ncc(N=Cc2ccccc2O)c1C(=O)Nc1ccccc1 | -4.37% (inactive)
O=C(Cc1cccs1)Nc1nc2c(s1)CCCC2 | -17.5% (inactive)
Cn1cccc1C1NC(=O)c2c(sc3c2CCC(C(C)(C)C)C3)N1 (centres undefined) | 5.09% (inactive)
Cc1c(NS(=O)(=O)c2ccc(N(C)C3CCCCC3)c([N+](=O)[O-])c2)c(=O)n(-c2ccccc2)n1C | 8.27% (inactive)
CCCCOc1ccc(NC(=O)Nc2nnc(C)s2)cc1 | -0.03% (inactive)
COc1cccc2[nH]c3c(N4CCN(Cc5ccc6c(c5)OCO6)CC4)ncnc3c12 | 11.1% (inactive)
O=C(NCc1cccs1)Nc1cccs1 | -6.17% (inactive)
O=C(c1cccc(S(=O)(=O)N2CCOCC2)c1)N1CCCC1 | -6.02% (inactive)
O=C1C2CCCN2c2ccc(S(=O)(=O)N3CCOCC3)cc2N1Cc1ccccc1F (centres undefined) | 8% (inactive)
Cc1ccc(/C=C/C(=O)c2ccccc(=O)c2O)cc1C | 15.5% (inactive)
O=C(CSc1nncs1)Nc1ccc2c(c1)OCCO2 | -10.3% (inactive)
Cc1cccc(C)c1Nc1nnc(SCC(=O)Nc2sccc2C#N)s1 | -5.47% (inactive)
COc1ccccc1N1CCN(C/C(O)=C(\C#N)c2nc(-c3ccccc3)cs2)CC1 | 38.2% (inactive)
Cc1sc(NC(=O)c2ccco2)c(CN2CCN(c3ccc(F)cc3)CC2)c1C | -1.58% (inactive)
O=C(CCN1CCN(c2ccc(F)cc2)CC1)Nc1ccccc1F | -7.81% (inactive)
COc1ccc(CN2CCOCC2)cc1Br | -4.59% (inactive)
COc1ccc(C(=O)Oc2c(CN3CCOCC3)cc(Cl)c3cccnc23)cc1 | -4.17% (inactive)
CNc1ncc(Cc2ccccc2)s1 | -5.18% (inactive)
COC(=O)c1[nH]c2ccc(C)cc2c1NC(=O)Nc1ccc(OC)cc1 | 15.2% (inactive)
CC(=O)Nc1ccc(S(=O)(=O)N2CCC(n3cnc4cc(F)ccc43)CC2)cc1 | -8.65% (inactive)
CC(=O)c1c(C)n([O-])c2ccccc2[n+]1=O | 1.77% (inactive)
O=C(CSc1nc2[nH]ncc2c(=O)[nH]1)N1CCCCC1 | -11.2% (inactive)

Structure (SMILES) | inhibition
Cc1ccc2nc(C(F)OC(F)(F)F)[nH]c2c1 (centres undefined) | -19.4% (inactive)
Nc1cccc(-c2nc3ccc(N)cc3s2)c1 | 22.6% (inactive)
O=[N+]([O-])/C=C/c1cc2ccccc2[nH]1 | 32.9% (inactive)
CCN(CC)CCN(Cc1cc2cc3c(cc2[nH]c1=O)OCCO3)C(=O)NC1CCCCC1 | -14.5% (inactive)
c1ccc(Oc2cc(-c3ccccc3)ncn2)cc1 | 2.31% (inactive)
COc1ccc(CN2C(=O)Cc3c2nc(N)c2c(N)nc(N4CCCCC4)c(C#N)c32)cc1 | 25.6% (inactive)
C=COC(=O)CSc1snc(SCC(=O)OC)c1C#N | -13% (inactive)
Cc1cccc2nc(CSc3nc4ccccc4o3)cn12 | 1.89% (inactive)
O=C(CSCc1ccccc1)Nc1ccc2c(c1)OCO2 | -12.3% (inactive)
O=C(Cc1ccccc1)NC1c2ccccc2-c2ccccc21 | -8.08% (inactive)
O=C(NCc1ccco1)C1CC(=O)N(CCc2ccccc2)C1 (centres undefined) | -2.95% (inactive)
Cn1cccc1CC(=O)NNC(=S)Nc1ccc(Cl)cc1 | 1.77% (inactive)
NC1=NC(=Nc2ccc(Br)cc2)c2ccccc21 | -1.28% (inactive)
N#C/C=C(/N)c1ccc(Br)cc1 | 7.34% (inactive)
O=c1c(Cl)c(Cl)cnn1-c1ccccc1 | 12.9% (inactive)
O=C(Cc1cn2ccsc2n1)Nc1ccccc1Oc1ccccc1 | -11.4% (inactive)
N#CC1=C(N)N=C(SCc2cccc3ccccc23)C(C(N)=O)C12CCCCC2 (centres undefined) | 34.8% (inactive)
CCCCn1c(/N=C/c2ccccc2NS(=O)(=O)c2ccc(C)cc2)nc2ccccc21 | 15.6% (inactive)
CCOC(=O)C1=C(c2ccccc2)NC(SC)=C(C#N)C1c1ccco1 (centres undefined) | 4.7% (inactive)
FC(F)(F)c1cccc(NC(=S)NCCN2CCOCC2)c1 | -26% (inactive)
Nc1nc(CSc2nc3ccccc3[nH]2)nc(N2CCOCC2)n1 | -4.29% (inactive)
CN1/C(=C\C=N\NC(=O)c2ccccc2Br)C(C)(C)c2ccccc21 | 3.5% (inactive)
CC(C)=CCN1CCN(Cc2ccoc2)CC1CCO (centres undefined) | -23.8% (inactive)
COc1ccc(N2C(=O)[C@@H]3[C@H](C2=O)[C@H]2c4ccccc4C=CN2[C@@H]3C(=O)Nc2ccccc2)cc1 | 12.3% (inactive)
COc1ccc(C(C(=O)NC2CCCC2)N(C(=O)c2ccoc2C)c2cc(C)cc(C)c2)cc1 (centres undefined) | -16.8% (inactive)

Structure (SMILES) | inhibition
Cc1cc(C)nc(Nc2ccc(N3CCCC3)cc2)n1 | 35.5% (inactive)
Cc1ccc(Nc2nc(N)nc(CC#N)n2)cc1 | 12.2% (inactive)
CSc1nnc(NC(=O)CCc2ccccc2)s1 | 31.3% (inactive)
CCN(CC)CCOc1ccc2c(c1)C(=NNC(=O)c1ccccn1)c1cc(OCCN(CC)CC)ccc1-2 | 21.5% (inactive)
CCOC(=O)C(C)/C(C)=N/NC(=O)c1cc2ccccc2cc1O (centres undefined) | 35% (inactive)
O=C1CC(N2CCN(Cc3ccccc3)CC2)C(=O)N1c1ccccc1 (centres undefined) | -3.65% (inactive)
NC(=O)c1c(N)sc2c1CCCCC2 | -4.1% (inactive)
COc1cccc(C2CC(c3ccccc3OC)n3nc(N)nc3N2)c1 (centres undefined) | -9.32% (inactive)
COc1ccc(CC(=O)n2nc(-c3ccccc3)nc2NCc2ccco2)cc1 | -5.7% (inactive)
CCn1c(Cc2ccccc2)nnc1SCC(=O)Nc1ccc(S(N)(=O)=O)cc1 | -19.4% (inactive)
C/C(=N\NC(=O)c1c(Cl)c(C)nn1C)c1cccc(NC(=O)COc2ccc(Cl)cc2)c1 | 0.33% (inactive)
COc1cccc(/C=N/n2c(C)nc3ccccc3c2=O)c1O | 2.55% (inactive)
Cc1cccc(C)c1OCC(=O)Nn1c(COc2ccccc2)nc2ccccc2c1=O | -24.9% (inactive)
C=CCNC(=O)c1ccc(N(C)S(=O)(=O)c2ccc(OC)cc2)cc1 | 4.47% (inactive)
O=C(Nc1nc2ccc(SC(F)F)cc2s1)c1ccc2c(c1)S(=O)(=O)c1ccccc1C2=O | -4.49% (inactive)
Oc1ccc(Nc2nc(-c3cccs3)cs2)cc1 | 30.8% (inactive)
COC(=O)c1cc(C)nc2c1C(=O)C(=O)C=C2N1CCOCC1 | 7.24% (inactive)
Nc1ccc(Nc2ccccc2N)cc1 | 19% (inactive)
Nc1ccc(Nc2ccccc2)c(Cl)c1 | 3.59% (inactive)
O=C(OCC(=O)c1ccc(S(=O)(=O)N2CCCC2)cc1)C1=COCCO1 | 5.66% (inactive)
O=C(NC(NC(=S)Nc1ccc(Cl)c(Cl)c1)C(Cl)(Cl)Cl)c1ccco1 (centres undefined) | -7.65% (inactive)
O=C(NCc1ccco1)c1ccc(Br)s1 | -1.93% (inactive)
CCCCN(C)C(=O)c1cn(C)c2ccc(S(=O)(=O)N(C)C)cc2c1=O | 5.65% (inactive)
CCOC(=O)c1cnc(SCC(=O)Nc2ccc(N3CCOCC3)c(Cl)c2)nc1N | -2.55% (inactive)
